In PubChem BioAssay AID1159580 (chemical genetic matrix, 2015):
The campaign covered roughly 5,500 compounds. About 2,000 (36%) were called active. Inconclusive results (about 18%) are left out. No stated cut-off is given here; in the data, active means normalized growth mostly below about 0.91 (no sharp cut-off); inconclusive means no clear call, values can overlap the other calls; inactive means mostly above about 0.92. Some of the results follow.

Assay: chemical genetic growth profiling, strain panel (AID 1159580);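 further: tested at 20 µM; growth read once vehicle control cultures reached saturation at 30 °C; 1 = growth at the plate median or of vehicle wells; lower values mean less growth of the strain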
Settings: S. cerevisiae deletion strains, growth OD

Measured: normalized growth

C[C@@H]1OC(O[C@H]2[C@H](OC(=O)[C@]34CCC(C)(C)CC3C3=CCC5[C@@]6(C)CC[C@H](OC7O[C@@H](C)[C@H](O[C@@H]8OC[C@@H](O)[C@H](O)[C@H]8O)[C@@H](O)[C@H]7O)C(C)(C)C6CC[C@@]5(C)[C@]3(C)CC4O)OC[C@H](O)[C@H]2O)[C@H](O)[C@H](O)[C@H]1O[C@@H]1O[C@H](CO)[C@@H](O)[C@H](O)[C@H]1O (some centres undefined)
inactive: locus YBR021W, strain FUR4, active compounds read low 0.963 | locus YBR229C, strain ROT2, active compounds read low 0.967 | locus YCL029C, strain bik1, active compounds read low 1.01 | locus YDL074C, strain BRE1, active compounds read low 0.885 | locus YDL101C, strain DUN1, active compounds read low 0.984 | locus YDL185W, strain tfp1, active compounds read low 0.974 | locus YDR101C, strain arx1, active compounds read low 0.985 | locus YDR318W, strain mcm21, active compounds read low 0.917 | locus YDR502C, strain sam2, active compounds read low 0.936 | locus YEL061C, strain CIN8, active compounds read low 0.95 | locus YER110C, active compounds read low 0.996 | locus YGL078C, strain dbp3, active compounds read low 0.929 | locus YGL086W, strain mad1, active compounds read low 0.977 | locus YGL248W, strain PDE1, active compounds read low 0.993 | locus YGR135W, strain pre9, active compounds read low 0.978 | locus YGR252W, strain gcn5, active compounds read low 0.934 | locus YHR079C, strain IRE1 (second series), active compounds read low 0.975 | locus YHR094C, strain hxt1, active compounds read low 0.982 | locus YHR129C, strain ARP1, active compounds read low 0.923 | locus YHR200W, strain rpn10, active compounds read low 0.974 | locus YIL066C, strain RNR3, active compounds read low 0.912 | locus YIL073C, strain SPO22, active compounds read low 0.936 | locus YIL125W, strain kgd1, active compounds read low 0.958 | locus YIR030C, strain dcg1, active compounds read low 0.969 | locus YJL134W, strain LCB3, active compounds read low 1.04 | locus YJL168C, strain set2, active compounds read low 1.01 | locus YJL187C, strain SWE1 (second series), active compounds read low 0.925 | locus YJR043C, strain POL32, active compounds read low 0.858 | locus YJR075W, strain HOC1, active compounds read low 0.957 | locus YKL068W, active compounds read low 0.949 | locus YLR039C, strain RIC1, active compounds read low 0.842 | locus YLR058C, strain SHM2, active compounds read low 0.972 | locus YLR102C, strain apc9, active compounds read low 0.982 | locus YLR262C, strain YPT6, active compounds read low 0.709 | locus YLR268W, strain sec22, active compounds read low 0.966 | locus YLR330W, strain CHS5, active compounds read low 0.993 | locus YLR342W, strain FKS1 (second series), active compounds read low 0.927 | locus YML016C, strain PPZ1, active compounds read low 1 | locus YML124C, strain tub3, active compounds read low 0.993 | locus YMR078C, strain ctf18, active compounds read low 0.987 | locus YNL067W, strain RPL9B, active compounds read low 0.983 | locus YNL128W, strain TEP1, active compounds read low 0.887 | locus YNL153C, strain GIM3, active compounds read low 0.958 | locus YNL233W, strain BNI4, active compounds read low 0.997 | locus YNL271C, strain bni1, active compounds read low 1 | locus YNL307C, strain MCK1, active compounds read low 0.991 | locus YOL147C, strain pex11, active compounds read low 0.986 | locus YOR069W, strain VPS5, active compounds read low 1.01 | locus YOR136W, strain idh2, active compounds read low 0.951 | locus YOR144C, strain elg1, active compounds read low 0.982 | locus YOR316C, strain cot1, active compounds read low 0.984 | locus YPL055C, strain LGE1, active compounds read low 0.841 | locus YPL241C, strain CIN2, active compounds read low 0.989 | locus YPR119W, strain clb2, active compounds read low 0.988 | locus YPR141C, strain kar3, active compounds read low 0.981 | locus YPR163C, strain tif3, active compounds read low 0.935 | strain wtn01, active compounds read low 0.955
active: locus YDL035C, strain GPR1, active compounds read low 0.785 | locus YDL134C, strain PPH21, active compounds read low 0.883 | locus YDL192W, strain arf1, active compounds read low 0.825 | locus YDR162C, strain NBP2, active compounds read low 0.0581 | locus YDR388W, active compounds read low 0.918 | locus YER155C, strain BEM2, active compounds read low 1.12 [resistant] | locus YER167W, strain BCK2, active compounds read low 0.895 | locus YHR030C, strain SLT2, active compounds read low 0.323 | locus YJL095W, strain BCK1, active compounds read low 0.33 | locus YKL009W, strain mrt4, active compounds read low 0.876 | locus YKL085W, strain MDH1 (second series), active compounds read low 0.904 | locus YKL085W, strain MDH1, active compounds read low 0.904 | locus YKR001C, strain vps1, active compounds read low 0.721 | locus YLR371W, strain rom2, active compounds read low 0.714 | locus YLR418C, strain cdc73, active compounds read low 0.745 | locus YML032C, strain rad52, active compounds read low 0.824 | locus YMR223W, strain ubp8, active compounds read low 0.895 | locus YMR307W, strain GAS1, active compounds read low 0.212 | locus YNL250W, strain rad50, active compounds read low 0.891 | locus YNL298W, strain CLA4, active compounds read low 0.838 | locus YNR052C, strain pop2, active compounds read low 0.815 | locus YOL012C, strain htz1 2.15 [resistant] | locus YOR061W, strain CKA2, active compounds read low 0.59 | locus YOR184W, strain ser1, active compounds read low 0.79 | locus YPR167C, strain met16, active compounds read low 0.861

CC(CC(=O)C1OC1(C)C)C1C(=O)CC2(C)C3=CCC4C(C)(C)C(OC5OCC(O)C(O)C5O)CCC45CC35C(O)CC12C (centres undefined)
inactive: locus YAL021C, strain ccr4, active compounds read low 1.03 | locus YAL026C, strain drs2, active compounds read low 1.01 | locus YAL030W, strain snc1, active compounds read low 1.04 | locus YBL061C, strain skt5, active compounds read low 1.02 | locus YBR009C, strain hhf1, active compounds read low 1.02 | locus YBR023C, strain chs3, active compounds read low 1.01 | locus YBR171W, strain sec66, active compounds read low 1.03 | locus YBR231C, strain swc5, active compounds read low 1.02 | locus YBR279W, strain paf1, active compounds read low 1.02 | locus YCL011C, strain gbp2, active compounds read low 1.02 | locus YCL016C, strain dcc1, active compounds read low 1 | locus YCL061C, strain MRC1, active compounds read low 1.02 | locus YCL069W, strain vba3, active compounds read low 1.01 | locus YCR088W, strain abp1, active compounds read low 1.02 | locus YDL005C, strain med2, active compounds read low 1.03 | locus YDL040C, strain nat1, active compounds read low 1.02 | locus YDR001C, strain nth1, active compounds read low 1.02 | locus YDR069C, strain doa4, active compounds read low 1.03 | locus YDR137W, strain rgp1, active compounds read low 1.04 | locus YDR159W, strain sac3, active compounds read low 1.04 | locus YDR195W, strain ref2 1.01 | locus YDR297W, strain sur2, active compounds read low 1.02 | locus YDR334W, strain swr1, active compounds read low 1.01 | locus YDR335W, strain msn5, active compounds read low 1.02 | locus YDR392W, strain spt3, active compounds read low 1.03 | locus YEL003W, strain gim4, active compounds read low 1.02 | locus YEL037C, strain rad23, active compounds read low 1.04 | locus YEL061C, strain CIN8 (second series), active compounds read low 1.02 | locus YER015W, strain faa2, active compounds read low 1.02 | locus YER016W, strain bim1, active compounds read low 1.02 | locus YER111C, strain swi4, active compounds read low 1.03 | locus YER155C, strain BEM2 (second series), active compounds read low 1.03 | locus YFR010W, strain ubp6, active compounds read low 1.03 | locus YGL167C, strain pmr1, active compounds read low 1.03 | locus YGL173C, strain kem1, active compounds read low 1.02 | locus YGL227W, strain vid30, active compounds read low 1.02 | locus YGL240W, strain doc1, active compounds read low 1.03 | locus YGL253W, strain hxk2, active compounds read low 1.01 | locus YHR013C, strain ard1, active compounds read low 1.08 | locus YHR027C, strain rpn1, active compounds read low 1.02 | locus YHR142W, strain chs7, active compounds read low 1.01 | locus YJL092W, strain hpr5, active compounds read low 1.02 | locus YJL095W, strain BCK1 (second series), active compounds read low 1.03 | locus YJL115W, strain asf1, active compounds read low 1.01 | locus YJL129C, strain trk1, active compounds read low 1.01 | locus YJL154C, strain vps35, active compounds read low 1.02 | locus YJL164C, strain tpk1, active compounds read low 1.01 | locus YJL166W, strain qcr8, active compounds read low 1.02 | locus YJL187C, strain SWE1, active compounds read low 1.02 | locus YKL160W, strain elf1, active compounds read low 1.03 | locus YKR026C, strain gcn3, active compounds read low 1.03 | locus YKR091W, strain srl3, active compounds read low 1.03 | locus YLL001W, strain dnm1, active compounds read low 1.01 | locus YLL026W, active compounds read low 1.02 | locus YLL041C, strain sdh2, active compounds read low 1.01 | locus YLR027C, strain aat2, active compounds read low 1.03 | locus YLR221C, strain rsa3, active compounds read low 1.02 | locus YLR258W, strain gsy2, active compounds read low 1.01 | locus YLR262C, strain YPT6 (second series), active compounds read low 1.05 | locus YLR320W, strain mms22, active compounds read low 1.04 | locus YLR342W, strain FKS1, active compounds read low 1.01 | locus YLR357W, strain rsc2, active compounds read low 1.02 | locus YLR370C, strain arc18, active compounds read low 1.02 | locus YLR384C, strain iki3, active compounds read low 1.02 | locus YML120C, strain ndi1, active compounds read low 1.02 | locus YMR058W, strain fet3, active compounds read low 1.02 | locus YMR125W, strain sto1, active compounds read low 1.03 | locus YMR129W, active compounds read low 1.02 | locus YMR205C, strain PFK2, active compounds read low 1.03 | locus YMR231W, strain pep5, active compounds read low 1.01 | locus YNL071W, strain lat1, active compounds read low 1.01 | locus YNL209W, strain ssb2, active compounds read low 1.02 | locus YNL248C, strain rpa49, active compounds read low 1.02 | locus YNL322C, strain KRE1 (second series), active compounds read low 1.03 | locus YNR049C, strain mso1, active compounds read low 1.02 | locus YOR001W, strain rrp6, active compounds read low 1.02 | locus YOR070C, strain gyp1, active compounds read low 1.01 | locus YOR080W, strain dia2, active compounds read low 1.03 | locus YOR083W, strain WHI5, active compounds read low 1.02 | locus YOR106W, strain vam3, active compounds read low 1.03 | locus YOR265W, strain rbl2, active compounds read low 1.01 | locus YOR270C, strain vph1, active compounds read low 1.02 | locus YOR290C, strain snf2, active compounds read low 1.02 | locus YPL051W, strain arl3, active compounds read low 1.02 | locus YPL078C, strain atp4, active compounds read low 1.02 | locus YPL106C, strain sse1, active compounds read low 1.04 | locus YPL240C, strain hsp82, active compounds read low 1.04
